tim10-1 inh: growth inhibitors of tim10-1 mutant yeast, primary screen, luminescence, uHTS | 2.2% of 330,000 active | S. cerevisiae tim10-1 ts strain growth, BacTiter-Glo, 24 h | AID 463190, 2010 | inhibition, % at 20 µM;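 active = inhibition of at least 40%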;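 also: mutant grown at 25 °C; 0% = DMSO wells with yeast and 100% = wells holding no yeast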
TIM10 inh: growth inhibitors of isogenic TIM10 control yeast, primary screen, counter-screen for tim10-1 yeast inhibitor project, luminescence, uHTS | S. cerevisiae TIM10 strain growth, BacTiter-Glo luminescence, 24 h | inhibition, % at 10 µM | 1.4% of 330,000 active | AID 463195, 2010;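 active = inhibition of 40% or more at the single tested concentration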;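 also: wild-type TIM10 isogenic control strain grown at permissive 25 °C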
SUMO Mot1 rescue: yeast Mot1-301 growth rescue at high temperature, primary screen, SUMOylation pathway inhibitor project, S. cerevisiae, ATP luminescence, 38.5C | S. cerevisiae Mot1-301 growth rescue; percent above DMSO median, 100 means doubled | growth rescue, % at 18.8 µM | 1% of 320,000 active | AID 2716, 2010;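 active = every valid replicate shows activation above 250% relative to neutral control wells; inactive = the rest, any valid replicate at or below 250%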;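 also: OY570 slx delta 5 strain wells were the positive control but not used for scaling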
tim23-1 inh: growth inhibitors of tim23-1 mutant yeast, primary screen, luminescence, uHTS; 1.3% of 330,000 active; S. cerevisiae tim23-1 growth, BacTiter-Glo luminescence, 24 h; inhibition, % at 20 µM; AID 463212, 2010;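 active = growth inhibition of the mutant yeast at or above 50%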;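 also: temperature-sensitive mutant grown at 25 °C; plate controls were DMSO-treated mutant yeast for no effect and medium wells lacking yeast for full effect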
PfHsp90 yeast 2: growth inhibition of PfHsp90-expressing yeast, primary screen, antimalarial PfHsp90 inhibitor project, S. cerevisiae, BacTiter-Glo luminescence, single point, set 2; AID 504621, 2011; inhibition, % at 9.4 µM; BacTiter-Glo ATP, 48 h; yeast lacking PDR1 and PDR3 efflux regulators; 0.32% of 310,000 active;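 active = every replicate shows inhibition above about 80%, whatever the replicate mean, limit read from the data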;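 also: 0% = DMSO neutral controls and 100% = 20 µM radicicol positive controls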
Mot1 SUMO dose: growth restoration of Mot1-301 yeast on galactose, dose response, SUMO pathway inhibitor project, whole organism, S. cerevisiae, ATP luminescence, cherry-picked samples; shares compounds with SUMO Mot1 rescue; S. cerevisiae Mot1-301 galactose growth, 24 h; -100 = growth of slx-deleted rescue strain; growth activity, percent, % at 42 µM; 2,300 tested, under 10 active;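 active = Signal drops as the depositor expects, and the fitted half-maximal dose is no more than ten times the top valid tested dose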;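 also: more negative values mean stronger growth rescue toward the control strain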
tim10-1 conf: growth inhibitors of tim10-1 mutant yeast, confirmation, single concentration, luminescence, S. cerevisiae; shares compounds with tim10-1 inh; S. cerevisiae tim10-1 ts strain growth, BacTiter-Glo, 24 h; inhibition, % at 20 µM; 56% of 7,400 active;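 active = inhibition of yeast growth at or above a set limit in either of two repeat tests at 20 µM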;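 also: tim10-1 mutant grown at permissive 25 °C to find synthetic lethal compounds; 0% = DMSO yeast wells and 100% = medium wells without yeast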
TIM10 conf: growth inhibitors of wild-type TIM10 yeast, confirmation, counter-screen for tim10-1 synthetic lethality project, single concentration, luminescence, S. cerevisiae. shares compounds with TIM10 inh. S. cerevisiae tim10 strain growth, BacTiter-Glo luminescence, 24 h. inhibition, % at 10 µM. 63% of 4,600 active. AID 463215, 2010;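 active = inhibition of yeast growth at or above a set limit in either of two replicates at 10 µM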;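 also: this counterscreen used the strain with wild-type TIM10; 0% = yeast with DMSO and 100% = medium wells lacking yeast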
tim23-1 confirm: tim23-1 mutant yeast growth inhibitors, confirmation, luminescence, single concentration | shares compounds with tim23-1 inh | 83% of 4,400 active | AID 463218, 2010 | inhibition, % at 20 µM | S. cerevisiae tim23-1 growth, BacTiter-Glo luminescence, 24 h;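 active = inhibition above about 39% in either of two replicate wells at 20 µM, limit read from the data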;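 also: temperature-sensitive tim23-1 mutant grown at 25 °C; 0% = DMSO wells with yeast and 100% = medium wells without yeast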
Numbers without * were called inactive; x = no result given; + = active, no number. Shown are actives, neighbours in structure and some others; about 4.4% of the full set was active somewhere.

SMILES	tim10-1 inh	TIM10 inh	SUMO Mot1 rescue	tim23-1 inh	PfHsp90 yeast 2	Mot1 SUMO dose	TIM10 conf	others
CCOc1ccc2nc(SC3CC(=O)N(c4ccc(OC)cc4)C3=O)sc2c1 (centres undefined)	14	14	8	19	x	x	x
COc1ccc(C(O)P(=O)(OCCC(C)C)c2ccc(N(C)C)cc2)cc1OC (centres undefined)	11	12	-3	20	5	x	x
Cc1c(C(=O)NC(=S)Nc2ccccc2N2CCCC2)cccc1[N+](=O)[O-]	39	42*	426*	42	-9	0	32*
O=C(Nc1ccc(Cl)cc1Cl)c1cccc(N2C(=O)C=CC2=O)c1	59*	95*	550*	37	107*	-3	100*	tim10-1 conf=96*
O=C(c1ccc([N+](=O)[O-])o1)N1CCN(c2nc3c(Cl)cccc3s2)CC1	24	56*	769*	6	-48	-1	85*
NNc1nc2sc3c(c2c(=O)n1-c1ccccc1)CCCC3	49*	57*	639*	-13	-2	0	67*	tim10-1 conf=39*
CCCCn1c(N)c(N(CC(C)C)C(=O)c2cc(S(=O)(=O)N3CCOCC3)ccc2Cl)c(=O)[nH]c1=O	-6	3	0	-9	-11	x	x
Cc1c(Cl)cccc1NC(=S)NCCCN(C)C	8	46*	393*	3	2	0	-2
COc1ccccc1OCCCN1C(=O)C(=O)c2cccc(C)c21	9	18	11	37	17	x	x
Cc1[nH]n(-c2ccccc2)c(=O)c1C(C[N+](=O)[O-])c1ccc(Br)cc1 (centres undefined)	60*	49*	524*	89*	122*	-1	69*	tim10-1 conf=57*;tim23-1 confirm=84*
Cc1cccc(/C(N)=N/OC(=O)c2ccncc2)c1	26	36	3	8	-50	x	x
Cc1nc(-c2cccc(NC(=O)c3ccc(Br)o3)c2)cs1	17	6	8	40	-13	x	x
O=C(c1ccc(Br)cc1)C(CN1CCOCC1)c1ccccc1 (centres undefined)	-123	51*	460*	-20	98*	-1	60*
COc1ccc(C(c2nnnn2C2CCCC2)N2CCN(c3ccccc3)CC2)cc1 (centres undefined)	34	20	14	37	13	x	x
COc1cccc(NC(=O)[C@@H](NC(=O)N2CCn3c2nc2ccccc23)C(C)C)c1	14	-4	0	17	-14	x	x
CCc1nc2ccc(C(=O)NCc3ccco3)cc2nc1CC	23	29	-1	24	5	x	x
CSc1ncccc1C(=O)N1CCN(S(=O)(=O)c2ccc(F)cc2)CC1	12	15	-21	3	24	x	x
NC(=O)Nc1ccc(Cl)cc1	-14	-25	-4	9	-12	x	x
N#Cc1c2ccc([N+](=O)[O-])cc2[n+]([O-])n1-c1ccccc1	61*	66*	384*	75*	91*	-1	66*	tim10-1 conf=18;tim23-1 confirm=28
COc1cc(OC)cc(C(=O)N/N=C\c2ccoc2)c1	3	3	-10	12	-8	x	x
O=[N+]([O-])c1cc([N+](=O)[O-])c2cc3ccccc3nc2c1	75*	86*	468*	69*	10	-1	97*	tim10-1 conf=42*;tim23-1 confirm=44*
CCCCn1c(/C=N/Nc2nc3ccccc3[nH]2)nc2ccccc21	38	-10	418*	55*	-19	0	x	tim23-1 confirm=56*
Nc1c(N(CCCO)C(=O)C2CCCCC2)c(=O)[nH]c(=O)n1Cc1ccccc1	-4	2	-11	13	x	x	x
O=S(=O)(CCN1CCCCC1)Oc1ccc(Cl)cc1Cl	37	50*	922*	41	5	1	27
O=C(Cc1ccc(Cl)cc1)NC(=S)Nc1ccccc1N1CCOCC1	28	42*	815*	44	-118	0	34*
SMILES	tim10-1 inh	TIM10 inh	SUMO Mot1 rescue	tim23-1 inh	PfHsp90 yeast 2	Mot1 SUMO dose	TIM10 conf	others
O=[N+]([O-])c1cncc([N+](=O)[O-])c1Nc1ccccc1Cl	51*	4	813*	57*	-9	0	x	tim10-1 conf=43*;tim23-1 confirm=69*
CC(C)(C)c1cc(NCCCn2ccnc2)n2ncc(-c3ccc(Cl)cc3)c2n1	35	60*	622*	21	x	-1	60*
COC(=O)c1cc(S(=O)(=O)N2CCN(c3cccc(OC)c3)CC2)cn1C	3	-8	-3	-3	-24	x	x
COc1ccc(CC(=O)OCC(=O)c2ccc(S(=O)(=O)N3CCCCC3)cc2)cc1	12	9	13	11	0	x	x
COc1ccc(NC(=O)C2CCN(c3cc(C)nc(-c4ccccc4)n3)CC2)cc1	43*	22	+	38	14	0	x	tim10-1 conf=30
COC(=O)C1=C(C)N(Cc2ccccc2)C(=S)N[C@H]1c1cccc(F)c1	37	19	584*	52*	-42	1	x	tim23-1 confirm=38
COc1ccc2c(CC(=O)OCC(=O)Nc3cccc(C)c3)coc2c1	5	6	x	26	x	x	x
CCCC(=O)Nc1cc(C)c(NC(=O)c2cccs2)cn1	-16	1	1	16	22	x	x
C=CCSc1nnc2c(n1)[nH]c1c(C)cccc12	40	47*	532*	46	-9	-1	37*
O=C(OCc1nnc(-c2ccccc2)o1)c1ccc([N+](=O)[O-])o1	78*	-36	743*	80*	x	-1	x	tim10-1 conf=59*;tim23-1 confirm=84*
Cc1nc(-c2cccc(NC(=O)c3cccs3)c2)cs1	-3	15	-10	33	2	x	x
CN1/C(=C\C(=O)c2cccs2)C(C)(C)c2ccccc21	27	-2	-5	33	10	x	x

Source: PubChem (several laboratories)
